Assay outcomes from PubChem.
Shown is part of a subset that was picked to be rich in hits.
LmPK inh: qHTS Assay for Inhibitors of Leishmania Mexicana Pyruvate Kinase (LmPK) | Q27686 | purified LmPK, Kinase-Glo ATP luminescence, 1 h | Potency, µM (doses to about 57.5 µM), for the others: at the top dose activity change, negative = inhibition, usual class: inhibitors | 290,000 compounds, 0.37% hits | AID 1721, 2009; note: potency is the fitted concentration of half-maximal effect; % is set by controls: 0 for no effect and ±100 for the full control effect
Target sequence (Q27686 whole entry, looked up): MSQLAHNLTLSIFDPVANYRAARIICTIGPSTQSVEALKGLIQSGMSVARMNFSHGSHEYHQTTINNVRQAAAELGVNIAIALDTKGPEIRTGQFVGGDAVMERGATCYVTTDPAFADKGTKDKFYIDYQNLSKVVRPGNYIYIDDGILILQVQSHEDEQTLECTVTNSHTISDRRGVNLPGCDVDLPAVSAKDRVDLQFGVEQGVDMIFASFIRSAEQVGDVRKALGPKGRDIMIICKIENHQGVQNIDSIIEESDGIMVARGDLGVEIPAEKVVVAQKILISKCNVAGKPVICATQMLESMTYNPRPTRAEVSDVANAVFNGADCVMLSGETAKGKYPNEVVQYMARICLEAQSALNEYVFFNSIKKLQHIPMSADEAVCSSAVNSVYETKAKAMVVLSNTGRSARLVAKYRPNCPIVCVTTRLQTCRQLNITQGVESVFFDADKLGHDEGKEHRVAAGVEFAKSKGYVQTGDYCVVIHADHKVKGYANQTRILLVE
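Kinase-Glo luminescence read after 1 h RT reaction of 0.1 nM LmPK with 0.5 mM PEP and 0.1 mM ADP. Activity scaled between uninhibited and enzyme-free controls.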
Giardia FBPA inh: qHTS Assay for Inhibitors of Fructose-1,6-bisphosphate Aldolase from Giardia Lamblia; A8B2U2; purified Giardia FBPA; Potency, µM (top dose mostly 59.6 µM), for inactives: top-dose activity, negative = inhibition, actives largely listed as inhibitors; 290,000 compounds, 0.71% hits; AID 2451, 2010; note: potency is the fitted concentration of half-maximal effect; % is set by controls: 0 for no effect and ±100 for the full control effect; nearly all actives have a fitted effect of over 55% in size
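40 nM FBPA preincubated 10 min at RT with compound (up to 57.5 uM final), then substrate plus GAPDH/TPI/NAD/arsenate coupling and diaphorase/resazurin added. Fluorescence read after 20 min at RT, 525/598 nm.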
Sm TGR inh: qHTS Assay for the Inhibitors of Schistosoma Mansoni Peroxiredoxins; AID 485364, 2010; purified TGR, DTNB reduction, TNB absorbance 405 nm; Potency, µM (top dose mostly 114 µM), for the others: top-dose activity change, negative = inhibition, actives largely listed as inhibitors; 360,000 compounds, 3% hits; Schistosoma mansoni thioredoxin glutathione reductase (TGR), Q962Y6; note: potency is the fitted concentration of half-maximal effect; % is set by controls: 0 for no effect and ±100 for the full control effect; nearly all actives have a fitted effect of over 60% in size
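Kinetic colorimetric format: TGR-catalysed, NADPH-driven DTNB reduction monitored via TNB absorbance. Enzyme dispensed at 20 nM; compound exposure 15 min at room temperature before reaction start.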
Shiga toxin inh: A qHTS for Small Molecule Inhibitors of Shiga Toxin | Vero cells, Shiga toxin protein synthesis inhibition reporter | inhibition, % at 38.7 µM | 290,000 compounds, 9.2% hits; in the data active = inhibition mostly above about 28%, no sharp cut-off; inactive = mostly below about 43%; note: 0% is about no effect
Tb PYK inh: qHTS of Trypanosoma Brucei Inhibitors. pyruvate kinase (Trypanosoma brucei), Q57TT1. TbPYK enzyme, Kinase-Glo Plus ATP luminescence, 45 min. Potency, µM (highest dose often 76.8 µM), without a hit: at the highest dose activity, negative = inhibition, usual class: inhibitors. 410,000 compounds, 0.12% hits; note: potency is the fitted concentration of half-maximal effect; % is set by controls: 0 for no effect and ±100 for the full control effect; nearly all actives have a fitted effect of over 50% in size
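Glycolytic pyruvate kinase of T. brucei was incubated with substrate, test compound and 130 uM ADP for 45 minutes at room temperature. Luminescent Kinase-Glo Plus signal was measured after 10 minutes.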
CHX counter: Cycloheximide Counterscreen for Small Molecule Inhibitors of Shiga Toxin; max response, %; 300,000 compounds, 12% hits; cell reporter, cycloheximide protein synthesis inhibition counterscreen; in the data active = max response mostly above about 13%, no sharp cut-off; inactive = mostly below about 14%; note: read at 38.3 µM for the half of the compounds with a filed dose; 0% is about no effect
Active calls of the source: *; ? = inconclusive; nt = no result given; [ ] = remark or other dose. Unless noted, calls come from the whole dose curve; as a rule, active = well fitted curve in the direction sought with a large enough effect; inconclusive = small, poorly fitted or top-dose-only effect, or another doubt; inactive = no such curve, though single readings can be large; an effect the other way counts as inactive or inconclusive.

SMILES	LmPK inh	Giardia FBPA inh	Sm TGR inh	Shiga toxin inh	Tb PYK inh	CHX counter
COC(=O)c1cc(S(=O)(=O)N2CCCC2=O)c(Cl)cc1Cl	4%	-1%	-2%	-6	-3%	-2
O=c1c2cc(N3CCOCC3)ccc2[nH]c(=S)n1Cc1ccco1	-1%	?	8.9µM*	7	?	11*
O=C(Cc1ccccc1)Nc1ccc2[nH]ncc2c1	-1%	5%	1%	23	-4%	21*
Cc1ccccc1NC(=O)c1cnn(-c2ccccc2)c1C	3%	-6%	9%	75*	-7%	42*
CN1CCN(c2ccc([N+](=O)[O-])c3no[n+]([O-])c23)CC1	-22%	?	45µM*	-5	-24%	-1
CCOC(=O)C1CCCN(C(=S)NC2CCCC2)C1 (centres undefined)	0%	-2%	nt	-2	-7%	-2
COc1ccc(S(=O)(=O)Cc2ccc(C(=O)N3CCN(c4ccccn4)CC3)o2)cc1	-3%	0%	0%	-11	-5%	-7
COc1ccc(N2C(=O)CC(Sc3n[nH]c(-c4ccccc4)n3)C2=O)cc1 (centres undefined)	11%	-20%	0.32µM*	11	-20%	-2
O=C(Nc1cccc(Cl)c1)Nc1nccs1	0%	-1%	-17%	98*	nt	69*
CC1Cc2ccccc2N1C(=O)COc1ccc2c(c1)OCO2 (centres undefined)	-6%	0%	-25%	74*	2%	34*
Cc1ccc2c(c1)C(=O)OC(C(=O)Nc1ccc(C(=O)O)cc1)C2 (centres undefined)	nt	nt	1%	nt	4%	nt
O=C(OCc1ccccc1)c1ccccc1O	nt	nt	nt	nt	1%	nt
Cc1ccc(NC(=O)c2ccc(=O)n(Cc3ccccc3C)c2)c(C)c1	nt	nt	-4%	nt	0%	nt
Cc1cc2c(c(=O)n1Cc1ccccn1)C(C(C)C)C(C#N)=C(N)O2 (centres undefined)	0%	0%	-20%	15	-2%	-2
Cc1cc(C)cc(OCC(=O)NCC2(N(C)C)CCCCC2)c1	nt	nt	2%	nt	-3%	nt
O=C1NC2(Nc3ccccc31)C(=O)Nc1ccccc12 (centres undefined)	-3%	-7%	-27%	59*	-6%	24*
COc1ccccc1/C=C/C(=O)Nc1cccnc1	2%	12%	-1%	156*	0%	37*
Cn1nccc1C(=O)Nc1sc2c(c1C(N)=O)CCCC2	-2%	-3%	nt	58*	0%	31*
CCOC(=O)c1ccc(N2C(=O)CC(N3CCCC(C)C3)C2=O)cc1 (centres undefined)	2%	20%	25µM*	-16	0%	-2
Cc1cc(OC(=O)Nc2ccccc2)ccc1Cl	nt	nt	nt	nt	7%	nt
O=C(NCc1ccco1)C(c1ccco1)N(CCc1ccccc1)C(=O)Cn1nnc2ccccc21 (centres undefined)	7%	-1%	-24%	18	?	7
Cc1ccc(NC(=O)CN(C)C(=O)Nc2ccc(C)cc2)cc1	-1%	13%	4%	69*	1%	22*
CNC(=S)NCCCCc1cnc[nH]1	nt	11µM*	nt	-7	nt	-1
CCN=C1S/C(=C\c2ccc(Sc3ccc(Cl)cc3)o2)C(=O)N1CC	2%	0%	45µM*	3	6%	1
O=C(CCSc1ccc(Cl)cc1)N1CCN(c2ccc(O)cc2)CC1	-3%	-7%	?	59*	?	27*
SMILES	LmPK inh	Giardia FBPA inh	Sm TGR inh	Shiga toxin inh	Tb PYK inh	CHX counter
CCOC(=O)C1(Cc2cccc(OC)c2)CCCN(C(=O)CSC)C1 (centres undefined)	nt	nt	nt	nt	3%	nt
Cc1cccc(N(O)C(=O)Nc2cccc(Cl)c2)c1	1%	0%	0%	56*	-2%	37*
CCc1ccc2[nH]c(=O)c(C(c3nnnn3CCOC)N3CCN(c4ccc(F)cc4)CC3)cc2c1 (centres undefined)	0%	-28%	50µM*	18	7%	2
O=C1CCC[C@H]2OC12[C@@H](O)CCc1ccccc1 (some centres undefined)	nt	2%[12.9 µM]	nt	nt	nt	nt
CCCCOc1ccccc1C1NC(=O)NC(C)=C1C(=O)OCc1ccco1 (centres undefined)	0%	2%	45µM*	9	-11%	5
CC(=O)Nc1ccc2c(c1)CCCC2=O	-4%	-16%	32µM*	35	0%	16*
Cc1ccc(OCC(=O)N2CCCCCCC2)cc1	1%	-7%	1%	61	5%	16*
O=C(c1cc(-n2cnnc2)ccc1Cl)N1CCN(c2nc(-c3ccccc3)cs2)CC1	-3%	0%	-3%	3	-23%	-1
CCOC(=O)c1c(NC(C)=O)c2c3c(sc2n1Cc1cc(C)ccc1C)CCCC3	nt	nt	4%	nt	-3%	nt
COc1ccc(C(=O)Nc2nc(N3C(=O)c4ccccc4C3=O)n(-c3ccccc3)n2)cc1	6%	?	-18%	-3	4%	-2
COC(=O)C1(C(C)=O)CC2=CC[C@@H]3C(=O)N(c4ccccc4)C(=O)[C@@H]3[C@@H]2Cc2ccccc2[C@@H]1C[N+](=O)[O-] (some centres undefined)	nt	4%	nt	nt	nt	nt
COc1ccc(-c2nc(=S)[nH][nH]2)cc1	-1%	-10%	0%	108*	?	13*
COc1cc(O)sc1C=Nc1ccc(Cl)cc1	10%	-10%	-4%	42*	-9%	31*
CCOC(=O)CNC(=O)c1sc(NC(=O)c2ccccc2F)nc1C	13µM*	2%	0%	55*	-3%	35*
CS(=O)(=O)c1cccc(NC(=O)c2ccc(Cl)c(Cl)c2)c1	0%	-2%	4%	54*	-3%	18
O=c1oc2ccccc2c(Nc2ccc3ccccc3c2)c1[N+](=O)[O-]	-2%	-14%	-4%	105	4%	22*
Cc1cc(C)c(C)c(S(=O)(=O)NCc2ccc(C(=O)N3CCCC3)cc2)c1C	0%	5%	9%	-7	2%	0
O=C(/C=C/Nc1cccc([N+](=O)[O-])c1)c1cccs1	1%	-10%	-34%	89*	nt	32*
Cc1cc2c(=O)n(Cc3ccco3)c(SCC(=O)N3CCCc4ccccc43)nc2s1	2%	2%	-39%	5	0%	12*
Cc1cc(C)cc(NC(=O)Cc2ccc(S(=O)(=O)N3CCCC3)s2)c1	nt	nt	-3%	nt	0%	nt
Cc1ccc(-c2cc(C(=O)N/N=C/c3ccco3)[nH]n2)cc1	0%	-1%	60%	33	2%	19
CC(C)(C)NC(=O)CSc1ncccc1-c1nc2ccccc2[nH]1	3%	-5%	-28%	26*	-2%	26*
CC(=O)c1ccccc1C(=O)N1CCCC(C(=O)c2ccc(C(F)(F)F)cc2)C1 (centres undefined)	10%	-4%	40µM*	70*	7%	54*
O=C(c1cc(COc2ccc(F)cc2Cl)on1)N1CCN(C2CCCC2)CC1	1%	0%	-2%	19	1%	-3
